eIF4H FP inh: inhibitors of RNA binding by human eIF4H. inhibition, % at 35 µM. eIF4H fluorescence polarization binding assay. hit rate 0.94% among 290,000. Q15056. AID 2012;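 note: calls also rest on retests at 20 µM and on dose response follow-up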
eIF4E 4G PPI: eIF4E/eIF4G interaction inhibition in translation initiation; AID 782; inhibition, % at 21.7 µM; P63073+Q04637; hit rate 0.37% among 220,000; TR-FRET eIF4E-eIF4GI(517-606) binding, 2 h;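 active = inhibition above about 30%, limit read from the data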;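 note: 0% = full FRET control wells and 100% = background wells lacking eIF4GI fragment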
EBV gp42 inh: blocks Epstein-Barr virus glycoprotein 42 binding; hit rate 0.42% among 220,000; inhibition, % (tested at 21.74 µM); Fluorescence polarization binding assay, mP read-out; Q1HVG2; AID 1085; in the data active = inhibition above about 50%
MLLE-PAM2 inh: blocks PAM2 peptide binding to the PABP1 MLLE domain | P11940 | GST-MLLE / FITC-PAM2 fluorescence polarization | inhibition, % at 20 µM | hit rate 0.36% among 360,000; in the data active = inhibition above about 35%, passing the limit was not always enough;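 note: plate controls were DMSO wells with GST-MLLE for no effect and wells lacking GST-MLLE protein for full effect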
Target sequence (P11940 whole entry, looked up, the tested form may be a part): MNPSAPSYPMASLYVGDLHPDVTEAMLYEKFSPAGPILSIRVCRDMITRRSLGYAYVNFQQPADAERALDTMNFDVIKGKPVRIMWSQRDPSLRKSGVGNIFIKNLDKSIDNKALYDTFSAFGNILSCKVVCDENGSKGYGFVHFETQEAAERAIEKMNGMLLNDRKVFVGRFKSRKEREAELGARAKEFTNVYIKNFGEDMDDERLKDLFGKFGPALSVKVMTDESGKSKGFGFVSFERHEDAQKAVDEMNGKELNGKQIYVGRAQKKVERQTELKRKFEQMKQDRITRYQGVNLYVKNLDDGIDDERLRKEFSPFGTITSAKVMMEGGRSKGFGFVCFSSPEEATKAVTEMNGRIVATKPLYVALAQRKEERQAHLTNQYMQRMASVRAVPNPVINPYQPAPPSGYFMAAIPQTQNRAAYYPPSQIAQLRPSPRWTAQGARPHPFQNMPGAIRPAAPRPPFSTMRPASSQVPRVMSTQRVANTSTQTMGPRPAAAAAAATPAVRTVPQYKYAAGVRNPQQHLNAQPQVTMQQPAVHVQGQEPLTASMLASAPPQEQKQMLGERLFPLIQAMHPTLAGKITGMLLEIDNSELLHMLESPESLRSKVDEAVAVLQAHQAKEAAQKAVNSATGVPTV
PABP FP inh: blocks human PABP binding to poly(A) RNA; hit rate 1% among 290,000; fluorescence polarization; P11940; calls only at 35 µM;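 note: calls also rest on retests at 20 µM and on dose response follow-up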
* marks the source's active call; other numbers are inactive results; i = inactive; ? = inconclusive; / = no result given; + = active, no number; [ ] = another dose, or the depositor's remark. The list is not random: actives were taken first. Their share in the collection is about 1.7%. Unless noted, the rule behind the calls is not given here.

SMILES	eIF4H FP inh	eIF4E 4G PPI	EBV gp42 inh	MLLE-PAM2 inh	PABP FP inh
CS(=O)(=O)N1Cc2ccccc2CC1C(=O)O (configuration not stated)	?	0	-14	12	+
CCn1c(=S)[nH]c2scc(-c3cccs3)c2c1=O	12	-6	-4	-4	i
CC(NC(=O)c1ccc(NC(=O)CC2SC(N3CCCC3)=NC2=O)cc1)c1ccccc1 (configuration not stated)	/	/	/	15	/
CCC[N+](CC#CCO)(CC#Cc1ccccc1)CCC	-3	91*	-4	-1	i
NC(COCc1ccccc1)c1csc(Nc2ccc(C(=O)c3ccccc3)cc2)n1 (configuration not stated)	/	/	/	5	/
O=C(NN1CCOCC1)c1cc(-c2ccc(Br)cc2)nc2ccccc12	3	58*	-1	3	i
Oc1c(Cl)cc(Cl)cc1Sc1cc(Cl)cc(Cl)c1O	74*	23	46	/	+
CN1CCN(C(=O)CCNC(=O)Cn2ccc3ccccc3c2=O)CC1	4	2	6	10	i
COCCNC(=O)[C@@H]1CSC2c3ccc(OC)c(OC)c3C(=O)N21 (some centres not stated)	-2	/	/	24	i
O=C(O)c1c(NC(=O)N2CCOCC2)sc2c1CCCC2	0	/	/	8	i
O=c1c2ccccc2nc2n1CCC2	-12	94*	-3	8	i
CN(C)c1ccc(P(=O)(OC2CCCCC2)C(O)c2ccncc2)cc1 (configuration not stated)	2	0	-10	5	i
CC(C)c1ccc(/C=N/NC(=O)c2ccccn2)cc1	5	55*	-24	-4	i
Nc1cccc2c1C(=O)N(c1ccccc1)C2=O	/	/	/	48*	/
Cc1ccc([N+](=O)[O-])cc1NC(=S)NC(=O)C(C)(C)C	-11	7	-28	17	i
CCOC(=O)N1C=CC=C[C@@H]2[C@@H](N3C(=O)c4ccccc4C3=O)C(=O)N21	0	3	3	9	+
CNC(=S)N/N=C(\C)c1cccc([N+](=O)[O-])c1	+	-5	9	19	i
CC1=NN(c2ccc(C(=O)O)c(N)c2)C(=O)C1	98*	12	-17	-1	i
CCOc1ccc(C2/C(=C(\O)c3ccc4c(c3)OCCO4)C(=O)C(=O)N2CCN2CCOCC2)cc1OCC (configuration not stated)	-8	/	/	-4	i
CCOC1=NN(c2ncc(C(F)(F)F)cc2Cl)C(=O)/C1=C/N(C)C	11	1	-12	-10	i
O=C(O)CCC(=O)N1N=C(c2ccco2)CC1c1ccco1 (configuration not stated)	35	/	/	-4	i
COCCN(C(=O)COC(=O)c1cccnc1SC)c1c(N)n(Cc2ccccc2)c(=O)[nH]c1=O	/	/	/	14	/
O=C(NC(=S)Nc1ncccn1)c1ccccc1Cl	2	1	14	41*	i
c1ccc2nc(-c3ccc(N4CCOCC4)cc3)ccc2c1	-3	-34	-37	-17	i
CC(C(=O)c1ccc(Br)cc1)[n+]1cccc2ccccc21 (configuration not stated)	90	/	/	-28	+
SMILES	eIF4H FP inh	eIF4E 4G PPI	EBV gp42 inh	MLLE-PAM2 inh	PABP FP inh
CCc1nc2ccc(C(=O)N3CCN(C(=O)c4ccco4)CC3)cn2c1N(C)C(=O)c1cccc(OC)c1	/	/	/	-13	/
CCN1CSC(=S)N(Cc2ccc(OC)cc2)C1	3	2	-11	40*	i
CCN(CC)c1ccc2cc(C(=O)NNC(=O)c3ccc(S(=O)(=O)N4CCCCC4)cc3)c(=O)oc2c1	35	-1	174*	109	i
O=C(Nc1ccccc1-c1ccccc1)c1ccccc1	-5	/	/	-8	i
Cn1c(C(C)(O)C(O)c2ccccc2)nc2ccccc21 (configuration not stated)	0	88*[fluorescence artefact?]	-12	/	i
Cc1onc(-c2ccccc2)c1C(=O)OCC(=O)N1CCN(c2ccccc2)CC1	/	/	/	-5	/
CC(C)(C)c1ccc(C(=O)NC(=S)Nc2ccc(N3CCOCC3)cc2)cc1	5	1	-5	34	+
Cc1nc2c(=O)[nH]c(=S)[nH]c2[nH]c1=O	/	/	/	-3	/
CCC1=NN2C(=N)/C(=C\c3cccn3-c3ccc(Cl)cc3)C(=O)N=C2S1	10	1	12	-9	i
O=C(CN1C(=O)NC2(CCc3ccccc32)C1=O)Nc1ccccc1Cl (configuration not stated)	/	/	/	3	/
O=C(NC1CCCC1)c1ccc2nc(-c3ccco3)c(-c3ccco3)nc2c1	102*	15	21	34	+
CC(C)c1ccc(C2NC(=S)NC3=C2C(=O)CCC3)cc1 (configuration not stated)	+	8	0	-126	i
Cn1c(=O)c2c(=O)cc(N)[nH]c2n(C)c1=O	44	-2	18	43*	i
CC(NC(=O)COC(=O)c1ccc2c(=O)n3c(nc2c1)CCCCC3)c1ccccc1 (configuration not stated)	/	/	/	-4	/
Cc1[nH]nc2c(=S)[nH]c(=O)[nH]c12	/	/	/	40*	/
O=c1cc(CN2CCN(S(=O)(=O)c3ccccc3[N+](=O)[O-])CC2)nc2sccn12	7	-2	-11	-36	i
CCCn1cnc2c(c1=O)c1nc3ccccc3nc1n2CCC1=CCCCC1	-5	-2	-19	/	i
O=c1c(/C=N/OCc2ccc(Cl)cc2Cl)c[nH]n1-c1cccc(Cl)n1	25*	1	-7	-8	i
COc1ccc(C2C=C(c3ccccc3)Nc3ncnn32)cc1 (configuration not stated)	16	5	-2	37	i
CC(=O)Nc1ccc2cc3ccc(NC(C)=O)cc3nc2c1	77*	11	105*	113	+
Clc1ccc(CSc2nnc(CNc3cccc(Cl)c3)o2)cc1	63*	6	-2	-4	+
Cc1nc2ccccn2c1/C(O)=C1\C(=O)C(=O)N(CCN(C)C)C1c1ccco1 (configuration not stated)	9	1	9	50*	i
Cc1ccccc1S(=O)(=O)NC(=O)C1(C)CCN1C(=O)c1ccccc1CCc1ccccc1 (configuration not stated)	/	/	/	-6	/
CCN(CC(=O)Nc1ccccc1OC)C(=O)CN1C(=O)NC(C)(c2ccc3ccccc3c2)C1=O (configuration not stated)	/	/	/	-13	/
O=C1c2cccc3c(N4CCCCC4)ccc(c23)C(=O)N1c1ccccn1	?	-2	129*	1	?
Cc1cccc2cc(CN(CCN3CCOCC3)C(=O)Nc3ccccc3F)c(=O)[nH]c12	81*	6	-10	9	+
COc1ccc(CCNC(=O)c2cc(-c3ccco3)nc3ccccc23)cc1	75*	/	/	/	+
O=C(O)C1=C[C@@H](C2CCCCC2)C[C@@H](OCCCCO)O1	0	2	-8	-6	i
CN(C)c1ncnc2c1ncn2[C@H]1CN(Cc2ccc(-c3ccccc3)cc2)C[C@@H](CO)O1	/	/	/	-5	/

High-throughput results (PubChem BioAssay)
